Measurements published in PubChem BioAssay AID1259313 (Sanford-Burnham Center for Chemical Genomics, 2017).
Among all 340,000 compounds or so, about 8,500 (2.5%) were called active.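 Rule for the calls: active = melting temperature shift of at least 10% of the positive control shift, at one fixed dose; inactive = the rest.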 For the sample, actives were picked, then their nearest neighbours and some compounds at random.

system: Glutamate receptor ionotropic, NMDA 3A (GRIN3A) ligand-binding domain; experiment: binders of NR3A ligand-binding domain, primary screen, biophysical, differential scanning fluorimetry, uHTS (AID 1259313); settings: NR3A LBD differential scanning fluorimetry, at 25 µM, hits give high values, 0% = protein alone, 100% = glycine-bound protein

SMILES	Tm shift relative to glycine control
CNc1nccc(-c2ccc(Cl)cc2)c1C#N	-0.74% (inactive)
O=C1CN(C(=O)c2cc(F)cc(F)c2)c2ccccc2N1	-2.16% (inactive)
Cc1cn(C)c(=O)n(C)c1=O	-0.48% (inactive)
Cc1ccc(CC(=O)Nc2ccc(OC(F)F)c(Cl)c2)cc1C	3.08% (inactive)
O=C(/C=C/Sc1ncn[nH]1)c1ccc(Cl)cc1	-1.06% (inactive)
CCOc1ccccc1-c1cc(C(=O)N2CCOCC2)c2ccccc2n1	12.6% (active)
O=C(c1ccncc1)N1CCN(S(=O)(=O)c2cccc([N+](=O)[O-])c2)CC1	2.5% (inactive)
NS(=O)(=O)c1ccc(CCNC(=O)CCCn2c(SCC(=O)N3CCCC3)nc3ccsc3c2=O)cc1	-0.96% (inactive)
Cc1ccc(-c2cn3cc([N+](=O)[O-])ccc3n2)cc1	0.72% (inactive)
CC(C)c1ccc(NC(=S)NNc2ccc(Cl)c(C(=O)O)c2)cc1	-0.77% (inactive)
COc1ccc(/C=N/Nc2cc(N3CCOCC3)nc(C)n2)c(OC)c1	-3.16% (inactive)
NS(=O)(=O)c1ccc(Nc2nc(-c3ccccc3)cs2)cc1	15.5% (active)
CCc1ccccc1NC(=O)CSc1nnc([C@@H](NC(=O)OC(C)(C)C)C(C)CC)o1 (stereo partly specified)	-1.3% (inactive)
CC(=O)c1ccc(NC(=O)CCNS(=O)(=O)c2cc(Br)cnc2N)cc1	-12.8% (inactive)
Cc1ccccc1Nc1scc(-c2ccc(Br)cc2)[n+]1-c1ccccc1C	0.51% (inactive)
COc1ccc2nc(NC(=O)c3ccc(Br)s3)sc2c1	31.3% (active)
C/C=C(/C)C(=O)O[C@@H]1c2cc3c(c4c2[C@@]2(CO4)C(=O)C(OC)=C(OC)C=C2C[C@@H](C)[C@H]1C)OCO3	0.32% (inactive)
NC(=O)c1c(Nc2nc3c(F)cccc3s2)sc2c1CCCC2	10.8% (active)
CCOC(=O)N/N=C/c1cn(Cc2ccccc2Cl)c2ccccc12	-13.8% (inactive)
Cn1nnnc1SCC(=O)N1CCN(Cc2ccccc2)CC1	0.27% (inactive)
COc1ccc2nc(C)cc(Nc3cccc(C(=O)O)c3)c2c1	-1.4% (inactive)
COc1cc2c(cc1OC)C(C(=O)Nc1cc(C)c(OC)c(C)c1)CC(=O)N2 (stereo unspecified)	0.68% (inactive)
O=C(C[C@H]1C[C@H](C(=O)N2CCOCC2)[C@@]2(CCC3CCCC3)c3[nH]c4ccc(Cl)cc4c3CCN2C1=O)NCc1ccco1	3% (inactive)

SMILES	Tm shift relative to glycine control
Cc1ccccc1NCC(=O)N/N=C\c1ccc([N+](=O)[O-])s1	11.5% (active)
CCCSC1=C(C#N)C(c2ccccc2C)C(C(=O)OC)C(=O)N1 (stereo unspecified)	-0.63% (inactive)
CCC(CC)NC(=O)CSc1nnc(-c2c[nH]c3ccccc23)o1	1.71% (inactive)
CC1CN(C(=S)Nc2ccc(S(N)(=O)=O)cc2)CC(C)O1 (stereo unspecified)	-1.98% (inactive)
O=C1CCC(C(=O)N2CCCCO2)CN1Cc1cccc(C(F)(F)F)c1 (stereo unspecified)	0.67% (inactive)
CC1CCCN(C(=O)Cn2c(=O)oc3cc(S(=O)(=O)N4CCCCC4C)ccc32)C1 (stereo unspecified)	-0.87% (inactive)
Cc1ccc(C(=O)OCC(=O)Nc2ccc(Cl)cn2)cc1S(=O)(=O)N1CCOCC1	3.32% (inactive)
COCc1[nH][nH]c(=O)c1C=Nc1ccc(F)cc1F	-2.69% (inactive)
NS(=O)(=O)c1ccc(CCNC(=S)Nc2ccc(S(N)(=O)=O)cc2)cc1	0.88% (inactive)
Cn1c(SCC(=O)Nc2cccc(NC(=O)c3cccs3)c2)nnc1-c1ccncc1	2.57% (inactive)
O=C1c2ccccc2C(=O)N1CC1c2ccccc2CCN1S(=O)(=O)c1ccccc1 (stereo unspecified)	-1.14% (inactive)
O=C(NNC(=S)NC(=O)c1cn(-c2ccccc2)nc1-c1ccccc1)c1ccncc1	-4.35% (inactive)
CC(C(=O)NC1CCCC1)N1CCN(S(=O)(=O)c2ccccc2Cl)CC1 (stereo unspecified)	16.8% (active)
COc1ccc([N+](=O)[O-])cc1N(CC(O)CN(CC(C)C)CC(C)C)S(=O)(=O)c1ccc(C)cc1 (stereo unspecified)	-2.17% (inactive)
CCOc1ccc2nc(NC(=O)c3cc([N+](=O)[O-])ccc3N3CCOCC3)sc2c1	17% (active)
O=C1N=C(N2CCc3ccccc3C2)S/C1=C\c1ccc(O)cc1	-10.4% (inactive)
CCC(C(=O)OCC(=O)Nc1c(Cl)cc(Cl)cc1Cl)c1ccccc1 (stereo unspecified)	-8.02% (inactive)
COc1ccc([C@H]2CC(=O)C=C(/C=C/c3ccccc3)C2)cc1	-0.08% (inactive)
COc1cc(OC)c(S(=O)(=O)Nc2ccccc2C(=O)O)cc1S(=O)(=O)Nc1ccccc1C(=O)O	5.12% (inactive)
CCN(CC)c1ccc(NC(=O)c2ccc(Cl)nc2)cc1	-1.3% (inactive)
CCN1CCN(c2nc(Nc3cccc(F)c3)nc(N)c2[N+](=O)[O-])CC1	0.95% (inactive)
O=C(O)c1cccnc1Sc1ncnc2sc3c(c12)CCC3	-2.96% (inactive)
Cc1ccc(C)c(NC(=O)c2cc(-c3cc(C)cc(C)c3O)n[nH]2)c1	0.62% (inactive)

SMILES	Tm shift relative to glycine control
CC1CC(C)CN(CC(=O)Nc2ccc(S(N)(=O)=O)cc2)C1 (stereo unspecified)	10% (active)
CC(C)CN(Cc1c(O)ccc2c(=O)c(-c3ccccc3)coc12)CC(C)C	-7.19% (inactive)
Cc1ccc(-c2cc(C(=O)N/N=C/C=C/c3ccccc3)n[nH]2)o1	19.9% (active)
COc1ccc(Br)cc1/C=N/Nc1ccc(Cl)c(C(=O)O)c1	-7.4% (inactive)
CCOC(=O)c1nc(N)sc1C(=O)OCC	17.7% (active)
O=C(c1cc(-c2ccc(Cl)s2)nc2ccccc12)N1CCOCC1	-0.91% (inactive)
O=S(=O)(Cc1cc(Cl)nc(-c2cccnc2)n1)c1ccccc1	1.48% (inactive)
CCCC(=O)Nc1nc2ccc(NC(=O)c3c(F)c(F)c(OC)c(F)c3F)cc2s1	17.1% (active)
Oc1ccccc1C1=NN(c2ccccc2)C(c2ccccc2)C1 (stereo unspecified)	11.9% (active)
COc1cccc(CC2(CO)CCCN(Cc3nc(-c4cccs4)oc3C)C2)c1 (stereo unspecified)	-1.72% (inactive)
CCCN1Cc2cccc(C(=O)Nc3ccc(S(=O)(=O)N4CCCCCC4)cc3)c2C1=O	-5.76% (inactive)
C/C(CC(=O)NC(C)c1ccccc1)=N\NC(N)=S (stereo unspecified)	-2.12% (inactive)
Cc1ccc(Oc2cc(NC(=O)CCCn3nc(C)c([N+](=O)[O-])c3C)cc([N+](=O)[O-])c2)cc1	14.9% (active)
C=CCOc1ccc(/C=C2\SC(=S)N(CCC(=O)O)C2=O)cc1	1.33% (inactive)
CCOC(=O)CCP(=O)(O)C(O)(c1ccccc1)c1ccccc1	-1.33% (inactive)
Nn1c(SCc2ccccc2)nnc1C1CCCCC1	1.23% (inactive)
Cc1cccc(C(=O)NCC(=O)OCC(=O)N(C)CC(=O)Nc2ccccc2Cl)c1	-0.85% (inactive)
CCCCNC(=O)c1ccccc1NC(=O)c1ccccc1N(C)S(C)(=O)=O	0.62% (inactive)
O=C(NCCc1ccc(Cl)cc1Cl)c1cc([N+](=O)[O-])c[nH]c1=O	-10.1% (inactive)
CCOC(=O)CNC(=O)CSc1nnc(COc2ccc(Cl)cc2)n1CC	-0.34% (inactive)
O=C(NCCSc1ccccc1)c1ccco1	0.71% (inactive)
O=C(Cn1c2[n+](c3ccc(C(F)(F)F)cc31)CCCCC2)Nc1c(F)cccc1F	-0.45% (inactive)
CCN(CC)c1ccc(C(=O)NNC(=O)CCc2nc3ccccc3c(=O)[nH]2)cc1	-0.56% (inactive)

SMILES	Tm shift relative to glycine control
Cc1ccc(S(=O)(=O)N2CCCCC2)cc1NC(=O)[C@@H]1CCCN1C(=O)c1cccs1	-0.43% (inactive)
CCCCOc1ccc(NC(=O)[C@@H]2CCCN2C(=O)C2CCN(S(=O)(=O)c3ccc(C)cc3)CC2)cc1	0% (inactive)
CC(Oc1ccc(Cl)cc1Cl)C(=O)/C=C/N(C)C (stereo unspecified)	-0.27% (inactive)
Cc1sc(NC(=O)c2ccc3ncsc3c2)c(C(N)=O)c1C	28.4% (active)
COc1ccc(Cl)cc1NC(=O)COc1ccc2c(c1)OCO2	-1.71% (inactive)
Oc1cccc2ccc(/C=C/c3ccc(Br)s3)nc12	27.9% (active)
O=C(CCN1C(=O)c2ccccc2C1=O)NNC(=O)c1ccc(Cl)cc1Cl	-1.46% (inactive)
Cc1ccc(S(=O)(=O)N(CC(=O)Nc2cccc([N+](=O)[O-])c2)Cc2ccc(Cl)cc2)cc1	3.38% (inactive)
NS(=O)(=O)c1ccc(NC(=O)/C=C/c2ccccc2Cl)cc1	22.5% (active)
N#C/C(=C\N1CCOCC1)S(=O)(=O)c1ccc(Cl)cc1	-0.42% (inactive)
COc1ccc(C(=O)Nc2cc(C)ccc2NC(=O)COc2ccccc2)cc1	-0.91% (inactive)
O=C(N/N=C/c1ccc(OCc2ccccc2)cc1)c1ccc(O)cc1	28.3% (active)
O=C(CC(c1ccccc1)c1ccccc1)NCC(O)c1ccc([N+](=O)[O-])cc1 (stereo unspecified)	-6.68% (inactive)
COc1cccc(NS(=O)(=O)c2ccc(-c3coc(C)n3)cc2)c1	-0.18% (inactive)
Cc1ccc(NC(=O)COC(=O)CN2CCCCCC2=O)c(C)c1	-0.17% (inactive)
Cc1cc(F)ccc1S(=O)(=O)Nc1ncnc2scc(-c3ccc(F)cc3)c12	10.2% (active)
COC(CNC(=O)Cn1ncc2ccsc2c1=O)OC	-0.44% (inactive)
O=C(Nc1nnc(CCN2CCCCC2)s1)c1cccc(Cl)c1	-1.3% (inactive)
Cc1cccc(NC(=O)c2ccc3ccccc3n2)n1	-0.88% (inactive)
CCCC(=O)N(CCN1CCOCC1)c1nc2ccc(OCC)cc2s1	-6.33% (inactive)
CCc1ccc(NC(=O)C(C)OC(=O)/C=C/c2cccc([N+](=O)[O-])c2)cc1 (stereo unspecified)	0.39% (inactive)
Cc1cc(C)nc(/N=C2\NC(=O)CC(C(=O)O)N2c2ccc(Cl)cc2Cl)n1 (stereo unspecified)	-1.26% (inactive)
